Laboratory results from PubChem BioAssay (NCATS).
Results filed as inconclusive are left out. Unmarked numbers belong to inactive results. Activity calls are given as the source filed them. Calls come from the whole dose curve; as a rule, active = well fitted curve in the direction sought with a large enough effect; inconclusive = small, poorly fitted or top-dose-only effect, or another doubt; inactive = no such curve, though single readings can be large; an effect the other way counts as inactive or inconclusive. Non-standard residues stand in square brackets, D forms with d. Residues, ends and D or L forms follow the SMILES beside them. *: point of attachment. Benzoyl(4-tBu) = CC(C)(C)c1ccc(C(=O)*)cc1; Lys(Et2) = CCN(CC)CCCC[C@H](N)C(=O)O

Columns and labels:
[1] = BET inhibitor-based combinations targeting novel dependencies in MECOM-rearranged (r) AML: SET-2 cell line (AID 2202231); conditions: SET-2 AML cells viability, CellTiter-Glo luminescence, 48 h; viability: active compounds read low, concentration not given here; note: nearly all actives have a fitted effect of over 35% in size;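 for viability: plate controls were DMSO treated cells for no effect and wells without cells for full effect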
How it was run: (§1)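 Each compound was tested at eleven concentrations on cells seeded at 500/well. After two days' incubation, ATP-based luminescence reported viability; responses relative to DMSO and blank wells yielded AUC and cell-line-centred Z-AUC.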

[2] = BET inhibitor-based combinations targeting novel dependencies in MECOM-rearranged (r) AML: OCI-AML3 cell line (AID 2202232); conditions: Potency: OCI-AML3 viability; note: nearly all actives have a fitted effect of over 35% in size
How it was run: as §1

[3] = BET inhibitor-based combinations targeting novel dependencies in MECOM-rearranged (r) AML: MV-4-11 cell line (AID 2202233); note: nearly all actives have a fitted effect of over 45% in size
How it was run: (§2)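 First, 500 cells per well were seeded; next, drugs were pinned as 11-point doses; then plates sat 48 hr in the incubator; finally CellTiter-Glo was added and luminescence read, with AUC and Z-AUC computed.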

[4] = BET inhibitor-based combinations targeting novel dependencies in MECOM-rearranged (r) AML: HNT-34 cell line (AID 2202234); note: nearly all actives have a fitted effect of over 35% in size
How it was run: as §2

[5] = BET inhibitor-based combinations targeting novel dependencies in MECOM-rearranged (r) AML: UCSD-AML1 cell line (AID 2202235); note: nearly all actives have a fitted effect of over 40% in size
How it was run: as §2

[6] = BET inhibitor-based combinations targeting novel dependencies in MECOM-rearranged (r) AML: AML-191 cell line (AID 2202236; note: nearly all actives have a fitted effect of over 35% in size)
How it was run: as §1

[7] = BET inhibitor-based combinations targeting novel dependencies in MECOM-rearranged (r) AML: AML-194 cell line (AID 2202237; note: nearly all actives have a fitted effect of over 40% in size)
How it was run: as §1
Potency is the fitted concentration of half-maximal effect.

SMILES | viability [1] [%] | Potency [2] | Potency [3] | Potency [4] | Potency [5] | Potency [6] | Potency [1] | Potency [7]
CN1C(N)=N[C@](C)(c2cc(NC(=O)c3ccc(F)cn3)ccc2F)CS1(=O)=O | 121 | inactive | inactive | inactive | inactive | inactive | – | –
C[C@@]12C(=O)OC(=O)[C@]1(C)[C@H]1CC[C@@H]2O1 | – | 3.72 µM (active) | 3.32 µM (active) | 2.95 µM (active) | 7.42 µM (active) | 2.95 µM (active) | 4.17 µM (active) | –
CN1CC(=O)N2[C@H](c3ccc4c(c3)OCO4)c3[nH]c4ccccc4c3C[C@@H]2C1=O | 116 | inactive | inactive | inactive | inactive | inactive | – | inactive
O=C(CCCCCCC(=O)N/N=C/c1ccc(N(c2ccccc2)c2ccccc2)cc1)NO | – | 13.2 µM (active) | 4.68 µM (active) | 4.68 µM (active) | 7.42 µM (active) | 6.61 µM (active) | 7.42 µM (active) | –
CCC(=O)NCC[C@@H]1CCc2ccc3c(c21)CCO3 | 114 | inactive | inactive | inactive | inactive | inactive | – | inactive
N=C(N)c1ccc2nc(-c3cc(CC(=O)N[C@@H](CC(=O)O)C(=O)O)cc(-c4cc(S(N)(=O)=O)ccc4O)c3O)[nH]c2c1 | 117 | inactive | inactive | inactive | inactive | inactive | – | inactive
CCC[C@H](NC(=O)/C(C#N)=C/c1cccc(Br)n1)c1ccccc1 | – | 3.32 µM (active) | 2.95 µM (active) | 2.95 µM (active) | 3.32 µM (active) | 3.72 µM (active) | 4.17 µM (active) | 7.42 µM (active)
CC1(C)O[C@@H]2C[C@H]3[C@@H]4C[C@H](F)C5=CC(=O)C=C[C@]5(C)[C@@]4(F)[C@@H](O)C[C@]3(C)[C@]2(C(=O)CO)O1 | 113 | inactive | inactive | inactive | inactive | inactive | – | inactive
Nc1cc(COc2c(Cl)cc(C[C@H](N)C(=O)O)cc2Cl)c2oc(-c3ccccc3)nc2c1 | – | 13.2 µM (active) | 10.5 µM (active) | inactive | inactive | 20.9 µM (active) | 11.8 µM (active) | inactive
COCCOC(=O)N1CCN(S(=O)(=O)c2cc(F)c(Oc3ccc(Cl)cc3)c(F)c2)C(C(=O)NO)C1 (stereo unspecified) | – | 14.8 µM (active) | 16.6 µM (active) | 5.9 µM (active) | 10.5 µM (active) | 8.33 µM (active) | 10.5 µM (active) | 8.33 µM (active)
C=CC[N+]1([C@H]2C[C@H]3[C@@H]4CC[C@H]5C[C@H](O)[C@@H](N6CCOCC6)C[C@]5(C)[C@H]4CC[C@]3(C)[C@H]2OC(C)=O)CCCC1 | 115 | inactive | inactive | inactive | inactive | inactive | – | inactive
C=CC(=O)Nc1cccc(Oc2nc(Nc3ccc(N4CCN(C)CC4)cc3)nc3ccsc23)c1 | – | 10.5 µM (active) | 8.33 µM (active) | 8.33 µM (active) | 9.34 µM (active) | 23.5 µM (active) | 26.3 µM (active) | 14.8 µM (active)
Cc1ccc(NS(=O)(=O)c2ccc3c(c2)C2C=CCC2C(c2ccc(C(=O)O)cc2)N3)cc1C (stereo unspecified) | 109 | inactive | inactive | inactive | inactive | inactive | – | inactive
CCCCCCCCCCCCCCCCCCCCCCO | 112 | inactive | inactive | inactive | inactive | inactive | – | inactive
CCN(CC)CCCC[C@H](NC(=O)[C@H](CC(C)C)NC(=O)[C@H](C)NC(=O)[C@H](Cc1ccccc1)NC(=O)c1ccc(C(C)(C)C)cc1)C(=O)N[C@@H](CO)C(=O)OC ({Benzoyl(4-tBu)}-FAL[Lys(Et2)]S-OMe) | 71.5 | inactive | inactive | inactive | inactive | inactive | – | inactive
C[C@H](NC(=O)/C(C#N)=C/c1cccc(Br)n1)c1ccccc1 | – | 4.68 µM (active) | 4.17 µM (active) | 4.17 µM (active) | 3.72 µM (active) | 4.68 µM (active) | 7.42 µM (active) | 9.34 µM (active)
O=C(NO)c1cnc(N2C[C@H]3C[C@@H]2CN3c2cc(C(F)(F)F)ccn2)nc1 | – | 3.72 µM (active) | 2.09 µM (active) | 3.72 µM (active) | 3.72 µM (active) | 4.17 µM (active) | 2.35 µM (active) | 4.17 µM (active)
